One test relates to CRL-7250. The test can be described thus: Cytotoxic Profiling of Annotated Libraries Using Quantitative High-Throughput Screening (AID 1296008). Further: potency means the concentration at half of the fitted maximal effect. On max response: on the % scale 0 is the no-effect control and ±100 the full control effect. The note with it: Five cell lines viability, CellTiter-Glo ATP luminescence, 48-72 h; max response: hits give low values. The gist of the method: (§1)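 Compounds were pin-transferred onto cells and incubated 48 or 72 hr at 37 degree Celsius, 95% humidity. CellTiter-Glo was added, plates sat 10 min at room temperature, then ATP-coupled luminescence was imaged as the viability read-out.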
On the technique in general: In ATP-based viability assays light output follows the ATP content of the culture.

Test [1] relates to HaCat. The description is as above. The note with it: Five cell lines viability, CellTiter-Glo ATP luminescence, 48-72 h; max response: hits give low values. The gist of the method: as §1
A further test relates to KB-3-1. Described as above. The settings on record: Five cell lines viability, CellTiter-Glo ATP luminescence, 48-72 h; max response: hits give low values. The gist of the method: as §1
The subject of a further test is NIH3T3. The description is as above. The note with it: Five cell lines viability, CellTiter-Glo ATP luminescence, 48-72 h; max response: hits give low values. The gist of the method: as §1
Another test has as its system HEK293. The description is as above. The settings on record: Five cell lines viability, CellTiter-Glo ATP luminescence, 48-72 h; max response: hits give low values. The gist of the method: as §1
Test [2] deals with HACAT. The test can be described thus: qHTS assay to identify novel small-molecules to repurpose for Merkel cell carcinoma treatment (AID 1296009). The note with it: MCC and control cell lines, CellTiter-Glo viability, 72 h; at 44.8 µM (top of the series) unless noted. The gist of the method: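 Luminescence from CellTiter-Glo, read 10 min after addition at room temperature, reported viability following a 72 hr, 37 degree celsius treatment with NPC or MIPE compounds in titration; values normalized to plate controls.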
For orientation: In qHTS, concentration-response curves come from the screen itself.

The test system of the next test is TAB109. Briefly: qHTS profiling for inhibitors of Plasmodium falciparum proliferation (AID 504749).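 Further: 0% = DMSO vehicle and full inhibition = artemisinin control.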 The note with it: P. falciparum in erythrocytes, SYBR Green DNA, 72 h; series mostly up to 28.7 µM. The gist of the method: (§2)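 Fluorescence of SYBR Green-bound parasite DNA, read at 485/535 nm, served as the growth measure. Infected erythrocytes were cultured with compound 72 h; artemisinin (0.29 uM) and DMSO wells defined the normalization range.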

The next test deals with TAB113. The description is as above. The note with it: P. falciparum in erythrocytes, SYBR Green DNA, 72 h; series mostly up to 28.7 µM. The gist of the method:
as §2

The next test relates to TAB165. The description is as above. The note with it: P. falciparum in erythrocytes, SYBR Green DNA, 72 h; series mostly up to 28.7 µM. The gist of the method: as §2
A further test has as its system W2. The test is described as above. The settings on record: P. falciparum in erythrocytes, SYBR Green DNA, 72 h; series mostly up to 28.7 µM. The gist of the method:
as §2

“And” between values parts separate entries of the source, which are not always exact repeats. Equal entries are not always repeated. Inconclusive results are not listed. More than one record can exist for a structure, and the calls need not agree. Values without a mark were called inactive. The source made the active and inactive calls. The call rests on the fitted dose curve; in most records, active means well fitted inhibition curve with a large enough effect; inconclusive means small, poorly fitted or top-dose-only effect; inactive means flat fitted curve, though single readings scatter.
Further: nearly all actives have a fitted effect of over 60% in size.

With `CCn1c(=O)c2c(nc(C=Cc3ccc(OC)c(OC)c3)n2C)n(CC)c1=O`, the max response in the test with CRL-7250 was -2.94%; in the test with HaCat [1] it was -8.26%; in the test on KB-3-1, 9.4%. The call with NIH3T3 was inactive.
For the compound `O=C1CSC(=O)N1C(CCc1ccncc1)COc1ccc(-c2cccc([N+](=O)[O-])c2)cc1` (centres undefined), the max response with CRL-7250 was -33.8%; in the test with HaCat [1], -30.8%; in the test with KB-3-1 it was -6.99%; in the test on NIH3T3 it was -3.92%.
As to `CC(C)c1cc(C(C)C)c(CC(=O)NS(=O)(=O)Oc2c(C(C)C)cccc2C(C)C)c(C(C)C)c1`, the max response was 4.74% and 1.75% in the test with CRL-7250; 0.698% and -52.4% with HaCat [1]; 0.649% with KB-3-1.
On to `CCCCC(=O)O[C@]1(C(=O)CO)[C@@H](C)C[C@H]2[C@@H]3CCC4=CC(=O)C=C[C@]4(C)[C@@]3(F)[C@@H](O)C[C@@]21C`, for which the outcome in the test with CRL-7250 and in the test with KB-3-1 was inactive. Moreover, the max response is 3.05% with HEK293 and -1.65% in the test on NIH3T3.
As to `CCS(=O)(=O)Nc1ccc2[nH]c(O)c(C(=Nc3ccc(CN4CCCCC4)cc3)c3ccccc3)c2c1`, the Potency in the test with CRL-7250 was 1.32 µM (active); with HEK293, 0.743 µM (active); with KB-3-1, 9.35 µM (active); with NIH3T3, 0.264 µM (active).
In the case of `C[C@H](NC(=O)[C@@H](O)c1cc(F)cc(F)c1)C(=O)N[C@@H]1C(=O)N(C)c2ccccc2-c2ccccc21`, the max response in the test on CRL-7250 is -10.4%; with HaCat [1] it was -6.76%; in the test on KB-3-1, -9.73%; with NIH3T3, -4.85%.
`CCNC(=O)c1cc2c(-c3cc(OCCN4CCCC4)c(Cl)cc3Cl)nc(N)nc2s1`: the Potency with CRL-7250 was 4.69 µM (active); in the test with HEK293, 0.418 µM (active); with NIH3T3, 2.35 µM (active).
Turning to `CCCCCCCN(CC)CCCC(O)c1ccc(NS(C)(=O)=O)cc1` (centres undefined), the results for the max response in the test on CRL-7250, in the test on KB-3-1 and in the test with NIH3T3 were 0.839%, -6.17% and -1.95%, respectively. For the same compound, the compound was classed as inactive in the test with HaCat [1] and with HACAT [2].
For the compound `c1ccc2c(Oc3nc(Nc4ccc(N5CCOCC5)cc4)c4ncn(C5CCCCC5)c4n3)cccc2c1`, the max response is -3.84% and 0.807% in the test with CRL-7250; 8.53% in the test with KB-3-1; 1.5% and -0.0324% with NIH3T3. For the same compound, the call in the test with HaCat [1] and in the test on HACAT [2] was inactive.
Turning to `Cn1cnc(=N)c2[nH]cnc21`, the Potency in the test on CRL-7250 is 8.33 µM (active); with HaCat [1], 13.2 µM (active); in the test on KB-3-1 it was 10.5 µM (active); with NIH3T3 it was 9.35 µM (active).
`CCc1c(O)cc(O)c(C(=O)c2ccc(OCCN3CCOCC3)c(OC)c2)c1CC(=O)N(CCOC)CCOC`: the values for the Potency with CRL-7250, in the test with HEK293 and in the test on NIH3T3 were 1.32 µM (active), 0.833 µM (active) and 11.8 µM (active), respectively.
Turning to `N=c1ccn2c(n1)O[C@H]1[C@@H](O)[C@@H](CO)O[C@H]12`, the max response was -13.3% with CRL-7250 and -23.9% with KB-3-1. Further, the Potency in the test with HEK293 was 4.18 µM (active); in the test with NIH3T3, 3.32 µM (active).
With `CC(=O)O[C@@]12CO[C@H]1C[C@H](O)[C@@]1(C)C(=O)[C@H](O)C3=C(C)[C@@H](OC(=O)C(O)[C@@H](NC(=O)OC(C)(C)C)c4ccccc4)C[C@@](O)([C@@H](OC(=O)c4ccccc4)[C@@H]21)C3(C)C` (some centres undefined), the max response in the test on CRL-7250 is -64.7%; in the test on HEK293, -90.2%; in the test with NIH3T3, -88.1%. The Potency in the test with KB-3-1 is 0.0526 µM (active).
With `CN(C)CC(=O)N1CCC(c2ccc(NC(=O)c3ncc(C#N)[nH]3)c(C3=CCCCC3)c2)CC1`, the compound was classed as inactive in the test on CRL-7250, in the test on HaCat [1] and in the test with HACAT [2]. Besides, the max response with HaCat [1] was 3.1%; with KB-3-1, 3.44% and -16.9%; with NIH3T3, 0.938%. Also, the Potency with NIH3T3 was 0.92 µM (active).
Turning to `O=C1NCCc2[nH]c(-c3ccncc3)cc21`, the Potency with CRL-7250 is 7.43 µM (active); in the test with NIH3T3, 23.5 µM (active).
As to `Cn1cc(-c2ccc3ncc(Cc4ccc5ncccc5c4)n3n2)cn1`, the max response with HEK293 was 4.11%; with HaCat [1], -43.1%; in the test on KB-3-1, 8.56% and 1.39%. In the test with HaCat [1], the Potency is 20.6 µM (active).
`O=C(NCc1ccccc1)[C@H](Cc1ccccc1)NC(=O)[C@@H]1O[C@@H]1C(=O)NCCc1ccc(O)cc1`: the compound was called inactive with CRL-7250, with HaCat [1] and with HACAT [2]. For the same compound, the figures for the max response in the test on KB-3-1 and with NIH3T3 were 8.9% and 3.87%, respectively.
For the compound `COc1ccc2c(c1OC)C(=O)OC2[C@H]1c2c(cc3c(c2OC)OCO3)CCN1C` (some centres undefined), the Potency result in the test on TAB109, in the test on TAB113, in the test with TAB165 and in the test on W2 was “inactive” throughout. Also, the Potency in the test on CRL-7250 is 0.833 µM (active); with HaCat [1], 10.5 µM (active); with KB-3-1, 0.118 µM (active); with NIH3T3, 1.05 µM (active).
As to `C=CC(=O)N1CCc2ccc(-n3c(=O)ccc4cnc5ccc(-c6cnn(C)c6)cc5c43)cc21`, the Potency is 3.72 µM (active) with CRL-7250 and 4.18 µM (active) with KB-3-1.
Turning to `CCOc1cc2c(c(F)c1OCC)C(=N)N(CC(=O)c1cc(N3CCOCC3)c(OC)c(C(C)(C)C)c1)C2`, the Potency in the test with HEK293 is 16.4 µM (active).
As for `CC[C@]12C=CCN3CC[C@@]4(c5cc([C@@]6(C(=O)OC)C[C@H]7C[C@@H](C(C)(F)F)CN(Cc8c6[nH]c6ccccc86)C7)c(OC)cc5N(C)[C@H]4[C@@](O)(C(=O)OC)[C@H]1OC(C)=O)[C@@H]32`, the Potency in the test on HEK293 was 0.0083 µM (active); with KB-3-1, 0.0105 µM (active). Moreover, in the test on HaCat [1], the max response was -0.147%.
As to `COc1cc(C)c(Sc2cnc(NC(=O)c3ccc(CNC(C)C(C)(C)C)cc3)s2)cc1C(=O)N1CCN(C(C)=O)CC1` (centres undefined), the Potency is 14.8 µM (active) in the test with HEK293, 26.4 µM (active) in the test with HaCat [1] and 11.8 µM (active) in the test on KB-3-1.
In the case of `C[C@H]1COc2c(N3CCN(C)CC3)c(F)cc3c(=O)c(C(=O)O)cn1c23`, the max response in the test with CRL-7250 was -8.35%; with KB-3-1, 6.8%. In addition, in the test on NIH3T3, the compound was classed as inactive.

The values are drawn from PubChem BioAssay (NCATS).
